Assay results taken from ChEMBL document CHEMBL1961873, “Compounds: GSK PKIS; Assays: Nanosyn kinase panel” (2012).

Legend:
[1] = target: Death-associated protein kinase 1 (Homo sapiens) (UniProt P53355); conditions: at 1 µM;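 note: each value is a mean inhibition figure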
[2] = target: T1, Serine/threonine-protein kinase DCLK2 (Homo sapiens) (UniProt Q8N568); conditions: at 0.1 µM
T1 sequence (whole entry): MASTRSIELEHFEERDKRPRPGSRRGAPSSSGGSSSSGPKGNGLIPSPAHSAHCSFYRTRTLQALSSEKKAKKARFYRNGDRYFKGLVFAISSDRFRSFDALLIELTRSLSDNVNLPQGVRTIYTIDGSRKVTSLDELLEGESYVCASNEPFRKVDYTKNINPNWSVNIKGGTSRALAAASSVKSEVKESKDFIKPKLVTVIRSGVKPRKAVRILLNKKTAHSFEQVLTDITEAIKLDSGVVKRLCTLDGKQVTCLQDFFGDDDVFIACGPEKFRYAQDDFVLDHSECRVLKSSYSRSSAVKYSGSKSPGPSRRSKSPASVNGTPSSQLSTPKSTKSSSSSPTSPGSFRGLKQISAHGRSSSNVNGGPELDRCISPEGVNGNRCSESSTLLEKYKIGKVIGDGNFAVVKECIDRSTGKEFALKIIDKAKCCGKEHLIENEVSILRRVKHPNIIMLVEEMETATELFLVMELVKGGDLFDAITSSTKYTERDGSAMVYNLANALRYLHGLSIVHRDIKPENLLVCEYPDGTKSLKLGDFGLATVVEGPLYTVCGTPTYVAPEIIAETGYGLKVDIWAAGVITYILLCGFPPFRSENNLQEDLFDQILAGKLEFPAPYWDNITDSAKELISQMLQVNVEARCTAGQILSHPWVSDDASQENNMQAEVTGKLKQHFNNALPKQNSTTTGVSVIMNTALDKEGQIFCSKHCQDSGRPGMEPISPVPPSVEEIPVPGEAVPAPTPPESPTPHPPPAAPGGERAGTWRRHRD

[3] = target: T1, Serine/threonine-protein kinase DCLK2 (Homo sapiens); conditions: at 1 µM
[4] = target: MAP kinase-activated protein kinase 2 (Homo sapiens) (UniProt P49137); conditions: at 0.1 µM
[5] = target: MAP kinase-activated protein kinase 2 (Homo sapiens) (UniProt P49137); conditions: at 1 µM
[6] = target: MAP kinase-activated protein kinase 3 (Homo sapiens) (UniProt Q16644); conditions: at 0.1 µM
[7] = target: MAP kinase-activated protein kinase 3 (Homo sapiens) (UniProt Q16644); conditions: at 1 µM
[8] = target: Serine/threonine-protein kinase MARK1 (Homo sapiens) (UniProt Q9P0L2); conditions: at 0.1 µM
[9] = target: Serine/threonine-protein kinase MARK1 (Homo sapiens) (UniProt Q9P0L2); conditions: at 1 µM
[10] = target: MAP/microtubule affinity-regulating kinase 3 (Homo sapiens) (UniProt P27448); conditions: at 0.1 µM
[11] = target: MAP/microtubule affinity-regulating kinase 3 (Homo sapiens) (UniProt P27448); conditions: at 1 µM
[12] = target: T2, MAP/microtubule affinity-regulating kinase 4 (Homo sapiens) (UniProt Q96L34); conditions: at 0.1 µM
T2 sequence (whole entry): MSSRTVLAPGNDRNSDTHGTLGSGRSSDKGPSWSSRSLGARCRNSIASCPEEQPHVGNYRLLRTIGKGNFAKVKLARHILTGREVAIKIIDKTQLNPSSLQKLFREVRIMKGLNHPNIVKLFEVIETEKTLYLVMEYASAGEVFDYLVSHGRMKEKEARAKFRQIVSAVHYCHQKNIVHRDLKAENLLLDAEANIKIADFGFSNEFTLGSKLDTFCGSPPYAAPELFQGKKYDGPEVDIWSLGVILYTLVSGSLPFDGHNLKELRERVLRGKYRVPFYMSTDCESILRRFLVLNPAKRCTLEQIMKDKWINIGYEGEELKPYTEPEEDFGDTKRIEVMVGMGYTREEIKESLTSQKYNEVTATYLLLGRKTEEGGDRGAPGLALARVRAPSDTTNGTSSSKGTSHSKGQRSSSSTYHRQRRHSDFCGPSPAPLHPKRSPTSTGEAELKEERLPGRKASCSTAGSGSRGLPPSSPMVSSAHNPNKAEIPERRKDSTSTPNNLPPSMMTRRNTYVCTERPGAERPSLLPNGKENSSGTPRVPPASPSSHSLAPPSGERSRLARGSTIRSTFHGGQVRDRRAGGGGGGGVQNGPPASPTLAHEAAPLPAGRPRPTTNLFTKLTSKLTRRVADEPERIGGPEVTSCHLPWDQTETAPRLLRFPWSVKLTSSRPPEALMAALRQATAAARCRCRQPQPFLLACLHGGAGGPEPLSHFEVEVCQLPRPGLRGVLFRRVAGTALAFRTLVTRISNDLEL

[13] = target: T2, MAP/microtubule affinity-regulating kinase 4 (Homo sapiens); conditions: at 1 µM
[14] = target: Maternal embryonic leucine zipper kinase (Homo sapiens) (UniProt Q14680); conditions: at 0.1 µM
[15] = target: Maternal embryonic leucine zipper kinase (Homo sapiens) (UniProt Q14680); conditions: at 1 µM
[16] = target: MAP kinase-interacting serine/threonine-protein kinase 1 (Homo sapiens) (UniProt Q9BUB5); conditions: at 0.1 µM
[17] = target: MAP kinase-interacting serine/threonine-protein kinase 1 (Homo sapiens) (UniProt Q9BUB5); conditions: at 1 µM
[18] = target: MAP kinase-interacting serine/threonine-protein kinase 2 (Homo sapiens) (UniProt Q9HBH9); conditions: at 0.1 µM
[19] = target: MAP kinase-interacting serine/threonine-protein kinase 2 (Homo sapiens) (UniProt Q9HBH9); conditions: at 1 µM
[20] = target: Serine/threonine-protein kinase MARK2 (Homo sapiens) (UniProt Q7KZI7); conditions: at 0.1 µM;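 note: mean percent inhibition of PAR-1Balpha kinase activity, reported from the GSK PKIS screen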
Sequence of Serine/threonine-protein kinase MARK2 (Homo sapiens) (Q7KZI7 whole entry): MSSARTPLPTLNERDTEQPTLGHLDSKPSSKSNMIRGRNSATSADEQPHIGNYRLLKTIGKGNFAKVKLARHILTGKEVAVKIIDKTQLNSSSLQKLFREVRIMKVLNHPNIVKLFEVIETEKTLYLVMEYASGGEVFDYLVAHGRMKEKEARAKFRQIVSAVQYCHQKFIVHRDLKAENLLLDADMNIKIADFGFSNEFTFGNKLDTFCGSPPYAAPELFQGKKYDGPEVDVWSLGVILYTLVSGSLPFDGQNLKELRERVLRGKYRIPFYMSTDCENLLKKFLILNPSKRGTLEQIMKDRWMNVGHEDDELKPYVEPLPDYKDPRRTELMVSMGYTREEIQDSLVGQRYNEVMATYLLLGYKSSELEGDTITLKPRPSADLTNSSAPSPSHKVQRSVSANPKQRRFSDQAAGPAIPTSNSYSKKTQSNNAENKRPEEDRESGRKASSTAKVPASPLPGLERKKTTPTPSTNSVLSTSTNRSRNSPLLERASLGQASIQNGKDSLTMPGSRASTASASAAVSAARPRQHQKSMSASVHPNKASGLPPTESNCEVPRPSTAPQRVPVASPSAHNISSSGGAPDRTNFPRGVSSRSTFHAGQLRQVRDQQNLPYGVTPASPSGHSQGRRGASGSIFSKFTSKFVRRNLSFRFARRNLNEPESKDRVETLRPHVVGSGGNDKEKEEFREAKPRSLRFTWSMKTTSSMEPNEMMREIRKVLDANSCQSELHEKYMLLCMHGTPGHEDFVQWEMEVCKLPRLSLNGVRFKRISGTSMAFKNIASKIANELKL

Sequence of MAP/microtubule affinity-regulating kinase 3 (Homo sapiens) (P27448 whole entry, looked up): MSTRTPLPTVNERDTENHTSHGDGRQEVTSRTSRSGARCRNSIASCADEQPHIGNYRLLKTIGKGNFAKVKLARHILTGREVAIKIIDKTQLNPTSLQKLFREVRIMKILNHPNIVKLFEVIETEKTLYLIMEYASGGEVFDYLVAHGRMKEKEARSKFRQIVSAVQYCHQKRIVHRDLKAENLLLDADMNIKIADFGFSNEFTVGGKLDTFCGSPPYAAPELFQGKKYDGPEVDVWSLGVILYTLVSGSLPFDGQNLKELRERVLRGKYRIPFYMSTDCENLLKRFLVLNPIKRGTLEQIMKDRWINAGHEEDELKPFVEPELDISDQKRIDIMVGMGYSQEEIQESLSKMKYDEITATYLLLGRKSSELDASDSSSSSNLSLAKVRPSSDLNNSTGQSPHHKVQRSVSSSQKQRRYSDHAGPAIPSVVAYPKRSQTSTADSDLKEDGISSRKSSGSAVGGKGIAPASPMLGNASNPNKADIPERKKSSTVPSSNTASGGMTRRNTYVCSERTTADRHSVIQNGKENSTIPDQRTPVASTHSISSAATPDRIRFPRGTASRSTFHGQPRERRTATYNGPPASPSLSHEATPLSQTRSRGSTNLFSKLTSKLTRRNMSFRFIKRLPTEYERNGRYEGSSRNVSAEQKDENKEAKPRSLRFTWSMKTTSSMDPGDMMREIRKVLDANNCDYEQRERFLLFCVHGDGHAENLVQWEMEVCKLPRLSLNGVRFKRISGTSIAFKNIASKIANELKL
Sequence of Maternal embryonic leucine zipper kinase (Homo sapiens) (Q14680 whole entry, looked up): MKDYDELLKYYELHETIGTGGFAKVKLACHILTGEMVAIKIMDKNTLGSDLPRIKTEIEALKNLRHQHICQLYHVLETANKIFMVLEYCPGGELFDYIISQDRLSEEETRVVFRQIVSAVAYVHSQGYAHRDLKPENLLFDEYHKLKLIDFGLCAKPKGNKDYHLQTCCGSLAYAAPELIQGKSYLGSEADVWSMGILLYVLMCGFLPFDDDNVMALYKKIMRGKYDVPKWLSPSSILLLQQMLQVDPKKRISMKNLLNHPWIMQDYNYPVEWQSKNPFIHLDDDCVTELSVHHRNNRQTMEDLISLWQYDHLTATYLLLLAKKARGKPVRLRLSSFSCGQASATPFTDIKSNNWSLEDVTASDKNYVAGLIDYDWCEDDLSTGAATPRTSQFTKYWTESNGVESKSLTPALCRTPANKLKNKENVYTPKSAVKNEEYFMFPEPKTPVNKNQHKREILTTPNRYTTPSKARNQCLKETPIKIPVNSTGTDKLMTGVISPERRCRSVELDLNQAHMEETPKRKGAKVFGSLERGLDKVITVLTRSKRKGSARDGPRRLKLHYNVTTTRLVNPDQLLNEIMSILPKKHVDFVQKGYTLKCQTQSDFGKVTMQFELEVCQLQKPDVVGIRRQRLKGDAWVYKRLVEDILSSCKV
Sequence of MAP kinase-activated protein kinase 3 (Homo sapiens) (Q16644 whole entry, looked up): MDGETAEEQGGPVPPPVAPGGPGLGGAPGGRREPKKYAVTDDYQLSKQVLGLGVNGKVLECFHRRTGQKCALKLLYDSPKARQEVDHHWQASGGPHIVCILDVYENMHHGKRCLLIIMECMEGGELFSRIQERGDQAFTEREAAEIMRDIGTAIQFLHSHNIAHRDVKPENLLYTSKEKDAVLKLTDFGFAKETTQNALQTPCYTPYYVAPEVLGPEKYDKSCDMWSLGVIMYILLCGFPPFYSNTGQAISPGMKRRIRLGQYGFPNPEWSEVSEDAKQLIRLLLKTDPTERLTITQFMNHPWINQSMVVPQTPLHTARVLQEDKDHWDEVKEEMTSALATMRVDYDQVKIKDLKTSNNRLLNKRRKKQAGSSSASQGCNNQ
Sequence of Death-associated protein kinase 1 (Homo sapiens) (P53355 whole entry, looked up): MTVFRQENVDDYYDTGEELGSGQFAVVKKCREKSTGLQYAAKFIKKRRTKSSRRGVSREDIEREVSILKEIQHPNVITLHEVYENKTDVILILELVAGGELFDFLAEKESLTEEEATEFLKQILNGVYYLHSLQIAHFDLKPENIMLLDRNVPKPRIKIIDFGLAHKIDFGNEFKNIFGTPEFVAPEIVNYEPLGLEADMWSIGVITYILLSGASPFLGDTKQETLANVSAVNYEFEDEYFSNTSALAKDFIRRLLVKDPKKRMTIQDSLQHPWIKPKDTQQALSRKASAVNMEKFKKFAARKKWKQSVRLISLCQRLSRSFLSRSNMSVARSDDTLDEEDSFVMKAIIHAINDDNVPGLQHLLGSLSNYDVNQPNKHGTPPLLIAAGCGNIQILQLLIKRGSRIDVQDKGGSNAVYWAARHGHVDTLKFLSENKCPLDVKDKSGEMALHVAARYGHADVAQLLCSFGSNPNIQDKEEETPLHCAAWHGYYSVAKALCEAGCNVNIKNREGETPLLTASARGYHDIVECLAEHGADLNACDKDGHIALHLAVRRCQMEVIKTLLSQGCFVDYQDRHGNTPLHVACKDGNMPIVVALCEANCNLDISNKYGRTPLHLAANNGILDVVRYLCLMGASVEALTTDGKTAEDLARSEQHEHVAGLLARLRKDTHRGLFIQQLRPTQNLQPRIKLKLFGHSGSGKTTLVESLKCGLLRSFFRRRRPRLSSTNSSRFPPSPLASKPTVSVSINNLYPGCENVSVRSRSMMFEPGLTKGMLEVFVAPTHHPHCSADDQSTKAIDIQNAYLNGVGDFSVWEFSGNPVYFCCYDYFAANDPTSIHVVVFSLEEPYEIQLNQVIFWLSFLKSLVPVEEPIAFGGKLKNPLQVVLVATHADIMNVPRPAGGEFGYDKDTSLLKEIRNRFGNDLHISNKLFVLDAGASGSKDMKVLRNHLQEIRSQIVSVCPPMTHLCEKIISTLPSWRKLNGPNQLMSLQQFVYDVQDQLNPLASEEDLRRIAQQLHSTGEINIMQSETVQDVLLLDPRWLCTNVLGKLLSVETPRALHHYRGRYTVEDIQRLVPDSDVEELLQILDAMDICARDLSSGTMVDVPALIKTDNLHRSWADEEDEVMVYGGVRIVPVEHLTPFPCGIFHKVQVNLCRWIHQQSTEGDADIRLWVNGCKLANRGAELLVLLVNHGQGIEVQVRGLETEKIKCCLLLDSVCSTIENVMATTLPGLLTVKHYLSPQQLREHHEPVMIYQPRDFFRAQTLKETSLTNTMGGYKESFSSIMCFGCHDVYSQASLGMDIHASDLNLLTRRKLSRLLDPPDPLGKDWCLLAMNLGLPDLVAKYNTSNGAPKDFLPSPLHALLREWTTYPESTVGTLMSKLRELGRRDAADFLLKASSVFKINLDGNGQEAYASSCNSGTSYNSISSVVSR
Sequence of Serine/threonine-protein kinase MARK1 (Homo sapiens) (Q9P0L2 whole entry, looked up): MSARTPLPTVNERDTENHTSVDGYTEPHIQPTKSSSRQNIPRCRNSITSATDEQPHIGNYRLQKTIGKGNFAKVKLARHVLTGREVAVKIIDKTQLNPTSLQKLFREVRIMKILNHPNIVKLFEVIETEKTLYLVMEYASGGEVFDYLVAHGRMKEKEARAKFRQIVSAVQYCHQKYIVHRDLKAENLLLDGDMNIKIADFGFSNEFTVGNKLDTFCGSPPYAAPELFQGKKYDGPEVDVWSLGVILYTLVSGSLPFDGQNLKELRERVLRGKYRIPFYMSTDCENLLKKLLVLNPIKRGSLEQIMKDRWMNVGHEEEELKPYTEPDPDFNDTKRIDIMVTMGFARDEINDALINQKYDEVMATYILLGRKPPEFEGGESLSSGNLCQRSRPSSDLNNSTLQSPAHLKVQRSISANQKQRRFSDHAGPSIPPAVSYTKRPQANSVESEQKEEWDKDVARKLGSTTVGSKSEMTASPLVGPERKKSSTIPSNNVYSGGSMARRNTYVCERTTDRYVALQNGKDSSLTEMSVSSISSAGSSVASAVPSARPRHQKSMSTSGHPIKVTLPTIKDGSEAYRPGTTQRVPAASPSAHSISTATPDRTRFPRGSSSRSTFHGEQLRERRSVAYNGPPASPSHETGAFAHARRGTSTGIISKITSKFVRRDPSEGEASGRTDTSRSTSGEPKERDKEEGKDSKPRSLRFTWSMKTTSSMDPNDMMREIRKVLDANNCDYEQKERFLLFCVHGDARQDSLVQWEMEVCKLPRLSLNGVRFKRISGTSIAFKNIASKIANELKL

Structure (SMILES)	inhibition [1] [%]	inhibition [2] [%]	inhibition [3] [%]	inhibition [4] [%]	inhibition [5] [%]	inhibition [6] [%]	inhibition [7] [%]	inhibition [8] [%]	inhibition [9] [%]	inhibition [10] [%]	inhibition [11] [%]	inhibition [12] [%]	inhibition [13] [%]	inhibition [14] [%]	inhibition [15] [%]	inhibition [16] [%]	inhibition [17] [%]	inhibition [18] [%]	inhibition [19] [%]	inhibition [20] [%]
Oc1cccc(-c2nc(-c3ccccc3)[nH]c2-c2ccncc2)c1	6.12	2.33	0.39	1.62	1.79	11.7	25.4	1.58	4.27	3.78	6.43	1.16	2.71	4.46	5.5	5.55	25.6	1.57	14.8	-0.88
Cc1cc(-c2ccccn2)cc(C)c1/C=C/c1cncc(-c2nn[nH]n2)c1	4.15	-0.19	1.55	2.23	2.74	4.19	6.94	1.24	4.82	2.15	7.09	2.52	3.91	4.28	9.19	2.08	3.07	0.76	2.73	1.02
O=C1Nc2ccc(-c3cccnc3)cc2C1=Cc1cc(Br)c(O)c(Br)c1	-6.21	1.65	0.92	1.36	1.49	2.4	2.92	4.31	9.1	4.31	6.43	1.85	3.53	3.77	10.4	2.71	12.7	6.02	36	1.17
CN1CCN(C(=O)c2ccc(NC(=O)Nc3ccc(N(C)c4ccnc(Nc5ccc(CS(C)(=O)=O)cc5)n4)cc3)cc2)CC1	2.64	-0.43	0.81	0.81	1.86	2.24	3.23	1.73	15.2	2.96	20.3	2.48	17.1	0.8	13.2	2.8	13.1	5.75	33.8	0.98
COC(=O)Nc1nc2cc(Oc3ccc(NC(=O)Nc4cccc(Br)c4)cc3)ccc2[nH]1	2.38	-0.32	4.24	1.26	1.19	4.95	6.43	1.41	1.86	3.56	1.7	0.25	1.17	2.93	4.7	4.77	8.85	1.96	4.55	-0.39
c1ccc(Cc2nc3ccc(Nc4ncnc5ccccc45)cc3[nH]2)cc1	5.17	-0.21	1.02	1.39	1.85	3.82	4.05	1.85	6.13	1.67	3.72	0.9	2.17	0.16	7.57	2.13	5.06	1.25	5.19	0.28
NC(=O)c1sc(-n2cnc3ccccc32)cc1OCc1ccccc1Br	10.6	-1	-0.82	4.58	6.13	8.98	12.7	2.32	5.92	-0.1	5.83	1.43	5.23	4.71	10.1	2.14	11.7	0.25	4.3	1.95
Cc1cc(Cl)cc2c1NC(=O)C2=NNc1ccc(S(N)(=O)=O)cc1	3.49	1.05	6.07	1.56	1.44	0.78	2.25	2.46	4.87	3.64	1.21	-0.63	-0.34	0.8	0.86	1.47	6.58	1.41	4.45	0.48
CC(C)c1ccc(Nc2nccc(-c3cnn4ncccc34)n2)cc1	-2.33	0.5	-1.7	0.86	0.39	3.55	6.14	0.51	4.24	2.56	3.95	0.24	2.61	5.96	26.3	3.64	11.8	2.64	15.2	-1.19
c1ccc(Nc2ncc(-c3ccccc3)o2)cc1	5.31	0.92	3.72	1.35	2.04	4.43	5.91	1.31	4.58	1.16	4.02	2.77	4.32	5.53	9.84	1.77	3.22	0.51	4.71	0.14
CS(=O)(=O)Nc1cccc(-c2ccc3c(NC(=O)C4CC4)n[nH]c3c2)c1	3.29	2.43	1.35	0.07	0.38	-0.07	0.93	0.98	3.49	1.49	6.61	1.87	3.42	0.93	4.3	2.34	13.5	0.41	3.39	-1.45
CN(C)C(=O)O[C@@H]1CN[C@@H](C#Cc2cc3ncnc(Nc4ccc(OCc5cccc(F)c5)c(Cl)c4)c3s2)C1	1.85	1.22	0.53	-2.43	-0.13	2.61	3.12	0.76	0.76	2.16	-0.12	0.74	1.37	-0.39	3.35	0.76	3.62	0.4	5.87	0.66
O=S(=O)(CCOCc1ccc(-c2ccc3ncnc(Nc4ccc(OCc5cccc(F)c5)c(Cl)c4)c3c2)o1)c1ccccc1	0.71	-0.21	1.2	0.69	0.79	-0.36	2.16	-0.2	2.87	0.76	1.33	1.36	3.69	3.07	7.12	1.49	4.07	-0.55	4.88	-0.42
Nc1ccc(C#Cc2cncnc2Nc2ccc(OCc3cccc(F)c3)c(Cl)c2)cc1	1.54	-0.36	-0.03	2.17	0.48	4.18	4.4	2.19	3.58	2.93	2.52	2.36	1.95	2.97	1.48	2.04	10.7	0.63	7.26	-0.22
